Shown is part of a subset that was picked to be rich in hits.
HT1080-NT tox: kills 2HG-producing HT-1080-NT fibrosarcoma cells | AID 686970 | HT-1080-NT fibrosarcoma viability, CellTiter-Glo ATP luminescence, 48 h | hit rate 1.6% among 360,000 | Potency, µM (titrated, usually from 46.1 µM), inactives show top-dose activity, negative = less viability, hits mostly cytotoxic;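 note: NT is the 2HG producing partner of a matched IDH1 knockdown line; potency is the fitted concentration of half-maximal effect; 0% = DMSO-treated cells and -100% = media-only wells without cells; nearly all actives have a fitted effect of over 55% in size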
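Toxicity toward the 2HG-producing NT line was scored as %Activity, normalised to DMSO and no-cell wells, from CellTiter-Glo luminescence after 48 hours' treatment.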
DT40 TDP1 no CPT: qHTS for Inhibitors of human tyrosyl-DNA phosphodiesterase 1 (TDP1): qHTS in cells in absence of CPT. AID 686978, 2013. hit rate 15% among 420,000. Potency, µM (doses to about 46.2 µM), without a hit: at the highest dose activity change, negative = growth inhibition, hits mostly inhibitors. DT40 Tdp1-/- hTDP1 cells, no CPT, ATP luminescence, 48 h; note: potency is the fitted concentration of half-maximal effect; nearly all actives have a fitted effect of over 55% in size
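Growth of hTDP1-complemented DT40 Tdp1-knockout cells is measured by ATP luminescence after at least 48 hr compound exposure at 37 °C, with DMSO substituting for the 20 nM CPT used in the parallel screen.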
DT40 TDP1 CPT: growth inhibition of DT40 Tdp1-/-;hTDP1 cells with camptothecin (screen for TDP1 inhibitors); chicken DT40 Tdp1-/-;hTDP1 cells + 20 nM CPT, ATP luminescence, 48 h; AID 686979; hit rate 12% among 420,000; Potency, µM (highest dose often 46.2 µM), inactives show at the top dose activity change, negative = growth inhibition, usual class: inhibitors; note: potency is the fitted concentration of half-maximal effect; nearly all actives have a fitted effect of over 55% in size
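Chicken DT40 Tdp1-/- cells complemented with human TDP1, 400 cells/well, exposed to compounds plus 20 nM camptothecin for at least 48 h at 37 C; viability read as ATP content by CellTiter-Glo luminescence.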
12-LOX inh: blocks human arachidonate 12S-lipoxygenase. hit rate 1.1% among 580,000. Potency, µM (doses to about 108 µM), without a hit: at the top dose activity change, negative = inhibition, actives largely listed as inhibitors. AID 1671190. P18054. purified 12hLO, xylenol orange hydroperoxide absorbance; note: potency is the fitted concentration of half-maximal effect
Target sequence (P18054 whole entry, looked up): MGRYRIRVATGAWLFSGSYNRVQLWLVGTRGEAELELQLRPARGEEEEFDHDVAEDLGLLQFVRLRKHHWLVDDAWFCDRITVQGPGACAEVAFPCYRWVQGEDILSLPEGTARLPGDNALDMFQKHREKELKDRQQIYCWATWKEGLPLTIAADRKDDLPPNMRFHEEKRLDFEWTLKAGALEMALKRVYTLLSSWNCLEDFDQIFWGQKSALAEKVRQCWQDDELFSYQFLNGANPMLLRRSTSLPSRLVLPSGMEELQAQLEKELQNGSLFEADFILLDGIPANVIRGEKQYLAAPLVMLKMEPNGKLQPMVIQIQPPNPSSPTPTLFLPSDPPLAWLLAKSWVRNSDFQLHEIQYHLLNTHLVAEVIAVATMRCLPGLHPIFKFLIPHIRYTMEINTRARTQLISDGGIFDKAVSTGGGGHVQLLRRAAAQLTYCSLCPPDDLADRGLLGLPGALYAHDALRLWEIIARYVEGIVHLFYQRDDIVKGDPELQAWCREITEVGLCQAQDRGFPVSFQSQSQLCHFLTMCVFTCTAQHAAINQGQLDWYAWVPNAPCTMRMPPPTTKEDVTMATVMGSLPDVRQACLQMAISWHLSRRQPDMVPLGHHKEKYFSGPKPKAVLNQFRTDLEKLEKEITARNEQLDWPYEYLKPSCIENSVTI
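Purified human 12hLO (150 nM final) in 25 mM Hepes, 0.01% Triton X-100, pH 7.0 was preincubated 15 min at room temperature with compound. Then 40 uM arachidonic acid was added, 30 min. Hydroperoxide was read by Fe-XO absorbance ratio 573/405 nm.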
IL1B secr inh: inflammasome signaling inhibition, IL-1 beta readout; THP-1 LPS/ATP IL-1B secretion, AlphaLISA, 16 h; hits give low values; hit rate 4.7% among 360,000; activity change, % at 57.5 µM; AID 743279; in the data active = activity change below about -50%; inconclusive = mostly about -30% to -49%
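Secreted IL-1B measured by AlphaLISA bead assay after 16 h compound exposure of THP-1 cells; compounds (final up to 57.5 uM) added 1 h before LPS (250 ng/mL) and ATP (1.25 mM) stimulation; lower signal means less secretion.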
HT1080 IDH1KD tx: kills HT-1080 cells with IDH1 knockdown. HT-1080 IDH1 knockdown viability, ATP luminescence, 48 h. Potency, µM (highest dose often 46.1 µM), without a hit: at the top dose activity, negative = toxicity, hits mostly cytotoxic. hit rate 2% among 360,000. AID 686971;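 note: potency is the fitted concentration of half-maximal effect; 0% = DMSO wells and -100% = cell-free medium wells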
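IDH1KD HT-1080 cells, 750/well, RPMI + 5% FBS; compound pinned after 2 h settling; 48 h, 37 °C; CellTiter-Glo luminescence; % activity normalised to DMSO and no-cell wells; curves fitted, classed by r2 and efficacy.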
Numbers without * were called inactive; ! = not active in a repeat; [ ] = dose if it differs, or a comment. Unless noted, calls come from the whole dose curve; as a rule, active = well fitted curve in the direction sought with a large enough effect; inconclusive = small, poorly fitted or top-dose-only effect, or another doubt; inactive = no such curve, though single readings can be large; an effect the other way counts as inactive or inconclusive. Unless noted, % is set by controls: 0 for no effect and ±100 for the full control effect.

Results for Cc1cccc(OCC(=O)N(Cc2ccccc2)c2c(N)n(Cc3ccccc3)c(=O)[nH]c2=O)c1 ?
HT1080-NT tox: -3%; DT40 TDP1 no CPT: inconclusive; DT40 TDP1 CPT: 18µM*; 12-LOX inh: -6%; IL1B secr inh: inconclusive; HT1080 IDH1KD tx: -13%

How did COC(=O)c1ccc(NS(=O)(=O)c2ccc3[nH]c4c(c3c2)CCCC4)cc1 do in these assays?
DT40 TDP1 no CPT: 6.5µM*; DT40 TDP1 CPT: inconclusive; 12-LOX inh: inconclusive

What do the screens show for `CC(C)CCNC(=O)NC(=O)CCl`?
12-LOX inh: 28µM*

How did CC(C)(C)c1ccc(S(=O)(=O)N(CCCN2CCOCC2)Cc2cccs2)cc1 do in these assays?
HT1080-NT tox: inconclusive; DT40 TDP1 no CPT: 16µM*; DT40 TDP1 CPT: inconclusive; 12-LOX inh: inconclusive; IL1B secr inh: inconclusive; HT1080 IDH1KD tx: inconclusive

How did CCOC(=O)c1sc(NC(=O)c2cc(-c3ccc(C)cc3)nc3ccccc23)c(C#N)c1C do in these assays?
HT1080-NT tox: 16µM*; DT40 TDP1 no CPT: 16µM*; DT40 TDP1 CPT: 21µM*; 12-LOX inh: inconclusive; IL1B secr inh: -5; HT1080 IDH1KD tx: inconclusive

How did CCOC(=O)N1CCN(c2ncc3c(n2)CC(/C=C/c2ccccc2)CC3=O)CC1 (stereo unspecified) do in these assays?
12-LOX inh: 14%

Results for O=C(c1ccccc1)c1cc2ccc(O)cc2oc1=O ?
HT1080-NT tox: inconclusive; DT40 TDP1 no CPT: -23%; DT40 TDP1 CPT: inconclusive; 12-LOX inh: inconclusive; IL1B secr inh: -9; HT1080 IDH1KD tx: inconclusive

How did CCn1c(C)c(C)c2cc(C(=O)NCC(C)c3ccccc3)ccc21 (stereo unspecified) do in these assays?
DT40 TDP1 no CPT: 29µM*; DT40 TDP1 CPT: 16µM*; 12-LOX inh: -5%

How did CCOC(=O)c1cc(-c2ccc([N+](=O)[O-])cc2)nc2c1c(=O)[nH]c(=O)n2Cc1ccccc1 do in these assays?
HT1080-NT tox: 1%; DT40 TDP1 no CPT: 5.8µM*; DT40 TDP1 CPT: 7.3µM*; 12-LOX inh: -20%; IL1B secr inh: 30; HT1080 IDH1KD tx: -9%

How did COc1ccc(-c2c3c(=O)n(C)c(=O)n(C)c3cn2-c2cc(OC)ccc2OC)cc1 do in these assays?
HT1080-NT tox: -17%; DT40 TDP1 no CPT: 23µM*; DT40 TDP1 CPT: inconclusive; 12-LOX inh: 2%; IL1B secr inh: -9; HT1080 IDH1KD tx: inconclusive

How did COc1ccc(CNC(=O)c2c(Nc3ccccc3C)sc(C(=O)c3ccccc3)c2N)cc1 do in these assays?
DT40 TDP1 no CPT: 5.2µM*; DT40 TDP1 CPT: inconclusive; 12-LOX inh: -1%

Results for COc1ccc(C2=C(C)C(=O)N(Cc3ccc(C(=O)Nc4ccc(F)cc4C)cc3)S2(=O)=O)cc1 ?
DT40 TDP1 no CPT: 3.7µM*; DT40 TDP1 CPT: 3.3µM*; 12-LOX inh: -25%

How did CCOc1c(Br)cc(C2CC(=O)Nc3cc4c(cc32)OCO4)cc1OC (stereo unspecified) do in these assays?
DT40 TDP1 no CPT: 4.6µM*; DT40 TDP1 CPT: 2.9µM*; 12-LOX inh: -6%

How did COc1cccc2c1C(=O)c1c(O)c3c(c(O)c1C2=O)C[C@@](O)(C(=O)CO)C[C@@H]3O[C@H]1C[C@H](N)[C@H](O)[C@H](C)O1 do in these assays?
HT1080-NT tox: 9.2µM*; DT40 TDP1 no CPT: 0.021µM*!; DT40 TDP1 CPT: 0.21µM*!; 12-LOX inh: inconclusive; IL1B secr inh: -107*; HT1080 IDH1KD tx: 0.33µM*

How did O=C(CSc1nnc(-c2ccccc2Cl)o1)N1CCCc2ccccc21 do in these assays?
DT40 TDP1 no CPT: 16µM*; DT40 TDP1 CPT: inconclusive; 12-LOX inh: -20%

What do the screens show for `Cc1cccc(NC(=O)C2CCC(CNS(=O)(=O)c3ccc4c(c3)CCCC(=O)N4)CC2)c1C` (stereo unspecified)?
DT40 TDP1 no CPT: -26%; DT40 TDP1 CPT: inconclusive; 12-LOX inh: -13%

What do the screens show for `COc1cc(Cl)ccc1C(=O)NC1CCN(c2cc(-c3cccs3)[nH]n2)C1` (stereo unspecified)?
12-LOX inh: 55%

Results for COc1ccc(Cn2nnc(C(=O)Nc3ccc4c(c3)OCCO4)c2N)cc1Br ?
HT1080-NT tox: -22%; DT40 TDP1 no CPT: 2.6µM*; DT40 TDP1 CPT: 18µM*; 12-LOX inh: 15%; IL1B secr inh: 0; HT1080 IDH1KD tx: inconclusive

How did CCc1nc2c(OCc3ccc(OC)cc3)cccn2c1N(C)C(=O)C(C)C do in these assays?
HT1080-NT tox: 0%; DT40 TDP1 no CPT: inconclusive; DT40 TDP1 CPT: inconclusive; 12-LOX inh: 17%; IL1B secr inh: 7; HT1080 IDH1KD tx: 0%

How did NC(=O)c1sc2nc(-c3cccnc3)ccc2c1N do in these assays?
HT1080-NT tox: 11%; DT40 TDP1 no CPT: inconclusive; DT40 TDP1 CPT: inconclusive; 12-LOX inh: inconclusive; IL1B secr inh: -67*; HT1080 IDH1KD tx: 2%

What do the screens show for `O=C(Nc1ccccc1C(=O)NCc1ccccc1)C1=CSCCO1`?
HT1080-NT tox: 9%; DT40 TDP1 no CPT: -28%; DT40 TDP1 CPT: -8%; 12-LOX inh: -29%; IL1B secr inh: -1; HT1080 IDH1KD tx: 6%

Results for O=C(CSc1ccccc1)Nc1nccs1 ?
HT1080-NT tox: 25%; DT40 TDP1 no CPT: -15%; DT40 TDP1 CPT: 26%; 12-LOX inh: 7%; IL1B secr inh: 11; HT1080 IDH1KD tx: 18%

How did COc1cc(O)c(C(CCN2CCN(c3ccccc3)CC2)c2cc(OC)c(OC)c(OC)c2)c(OC)c1 (stereo unspecified) do in these assays?
HT1080-NT tox: -8%; DT40 TDP1 no CPT: 23µM*; DT40 TDP1 CPT: 21µM*; 12-LOX inh: inconclusive; IL1B secr inh: -7; HT1080 IDH1KD tx: -14%

Results for O=C(Oc1ccc([N+](=O)[O-])cc1)c1cccnc1 ?
HT1080-NT tox: 1%; DT40 TDP1 no CPT: -20%; DT40 TDP1 CPT: 4%; 12-LOX inh: -13%; IL1B secr inh: -4; HT1080 IDH1KD tx: 0%

What do the screens show for `O=C(Nc1ccc(N2CCOCC2)c(Cl)c1)c1ccccc1F`?
HT1080-NT tox: 8%; DT40 TDP1 no CPT: -21%; DT40 TDP1 CPT: 2%; 12-LOX inh: -14%; HT1080 IDH1KD tx: 5%

Screening data from PubChem.
